Sampled rows, rich in hits. Any-hit rate of the full collection: about 19%.
IL1B secr inh: blocks inflammasome-driven IL-1 beta release; activity change, % at 57.5 µM; hit rate 4.7% among 360,000; THP-1 LPS/ATP IL-1B secretion, AlphaLISA, 16 h; stronger effect = lower value; in the data active = activity change below about -50%; inconclusive = mostly about -30% to -49%
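THP-1 cells pretreated 1 hr with compounds (up to 57.5 uM final), then stimulated with LPS (250 ng/mL final) plus ATP (1.25 mM final); secreted IL-1B measured by AlphaLISA after 16 hr, decreased signal indicating inhibition.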
TDP1 cell CPT: DT40-hTDP1 cell growth loss with CPT | chicken DT40 Tdp1-/-;hTDP1 cells + 20 nM CPT, ATP luminescence, 48 h | Potency, µM (doses to about 46.2 µM), for inactives: at the top dose activity change, negative = growth inhibition, hits mostly inhibitors | AID 686979 | hit rate 12% among 420,000; also: potency is read from the fitted curve at half-maximal effect; nearly all actives have a fitted effect of over 55% in size
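Cell growth measured by CellTiter-Glo luminescence after a minimum 48 h, 37 C compound exposure with 20 nM CPT in Tdp1-knockout DT40 cells stably expressing hTDP1, seeded 400/well; qHTS titration format.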
HT1080-NT tox: kills 2HG-producing HT-1080-NT fibrosarcoma cells. AID 686970. Potency, µM (doses to about 46.1 µM), for the others: top-dose activity, negative = less viability, most hits filed as cytotoxic. HT-1080-NT fibrosarcoma viability, CellTiter-Glo ATP luminescence, 48 h. hit rate 1.6% among 360,000;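 also: NT is the 2HG producing partner of a matched IDH1 knockdown line; potency is read from the fitted curve at half-maximal effect; 0% = DMSO-treated cells and -100% = media-only wells without cells; nearly all actives have a fitted effect of over 55% in size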
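Viability by CellTiter-Glo luminescence after 48 h compound exposure at 37C of HT-1080-NT cells (750/well, RPMI, 5% FBS). % activity scaled between DMSO wells and medium-only wells, then curve-fitted and categorized by curve class.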
DT40 TDP1 no CPT: qHTS for Inhibitors of human tyrosyl-DNA phosphodiesterase 1 (TDP1): qHTS in cells in absence of CPT. DT40 Tdp1-/- hTDP1 cells, no CPT, ATP luminescence, 48 h. AID 686978, 2013. hit rate 15% among 420,000. Potency, µM (series often up to 46.2 µM), without a hit: at the top dose activity change, negative = growth inhibition, most hits filed as inhibitors; also: potency is read from the fitted curve at half-maximal effect; nearly all actives have a fitted effect of over 55% in size
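DT40 Tdp1-/-;hTDP1 cells, no CPT (DMSO vehicle only), 400 cells/well; compounds pin-transferred; ≥48 hr, 37 °C; CellTiter-Glo 30 min RT dark, luminescence read.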
HT1080 IDH1KD tx: kills HT-1080 cells with IDH1 knockdown; HT-1080 IDH1 knockdown viability, ATP luminescence, 48 h; Potency, µM (top dose mostly 46.1 µM), without a hit: at the top dose activity, negative = toxicity, actives largely listed as cytotoxic; hit rate 2% among 360,000; AID 686971;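 also: potency is read from the fitted curve at half-maximal effect; 0% = DMSO wells and -100% = cell-free medium wells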
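After a 2 h attachment period, IDH1KD HT-1080 cells took pin-transferred compound for 48 h at 37 °C; ATP-based luminescence after 10 min room-temperature reagent incubation reported viability.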
An asterisk follows results filed as active; [ ] = dose if it differs, or a comment. Unless noted, calls follow the shape of the dose curve; as a rule, active = well fitted curve in the direction sought with a large enough effect; inconclusive = small, poorly fitted or top-dose-only effect, or another doubt; inactive = no such curve, though single readings can be large; an effect the other way counts as inactive or inconclusive. Unless noted, % is scaled to controls: 0 for no effect and ±100 for the full control effect.

O=S(=O)(Nc1ccc(-n2cnnn2)cc1)c1cccs1 was read as IL1B secr inh 7, TDP1 cell CPT -2%, HT1080-NT tox -1%, DT40 TDP1 no CPT -13% and HT1080 IDH1KD tx -3%.
`CC(Cl)C(=O)Nc1c2c(nn1-c1ccccc1)CSC2` (stereo unspecified) gave IL1B secr inh 43, TDP1 cell CPT 4%, HT1080-NT tox 1%, DT40 TDP1 no CPT 0% and HT1080 IDH1KD tx 17%.
O=C(O)c1ccccc1N/N=C/C1=C(N2CCOCC2)C(=C\c2ccccc2)/CC1 was read as IL1B secr inh 17, TDP1 cell CPT 21µM*, HT1080-NT tox 17%, DT40 TDP1 no CPT 12µM* and HT1080 IDH1KD tx 16%.
`CC(C)C(C(=O)NC1CCCC1)N1CCC(O)(c2ccc(Cl)cc2)CC1` (stereo unspecified) gave IL1B secr inh -3, TDP1 cell CPT inconclusive, HT1080-NT tox -13%, DT40 TDP1 no CPT inconclusive and HT1080 IDH1KD tx 3%.
Cc1ccc2c(c1)cc(CN(Cc1ccco1)C(=O)COc1ccccc1)c1nnnn12 was read as IL1B secr inh inconclusive, TDP1 cell CPT inconclusive, HT1080-NT tox -14%, DT40 TDP1 no CPT 23µM* and HT1080 IDH1KD tx -10%.
For O=C1NC[C@H](Cc2ccccc2)N(C[C@@H]2CCCN2C[C@H](Cc2ccc(O)cc2)N2C[C@H](Cc3ccc(O)cc3)N(CC3CCCCC3)C(=O)C2=O)C1=O the results were IL1B secr inh inconclusive, TDP1 cell CPT inconclusive, HT1080-NT tox inconclusive, DT40 TDP1 no CPT 23µM* and HT1080 IDH1KD tx inconclusive.
For Cc1ccc(S(=O)(=O)N2CCN(C(=O)N3CCCC3)CC2)cc1 the results were IL1B secr inh 3, TDP1 cell CPT -9%, HT1080-NT tox -2%, DT40 TDP1 no CPT 1% and HT1080 IDH1KD tx 3%.
N#Cc1nc(-c2ccc(OCc3ccccc3Cl)cc2)oc1N1CCC(C(N)=O)CC1 was read as TDP1 cell CPT -4% and DT40 TDP1 no CPT -29%.
For Cc1ccc(C)c(NC(=O)NC2CCCCCCC2)c1 the results were IL1B secr inh 7, TDP1 cell CPT 21%, HT1080-NT tox 8%, DT40 TDP1 no CPT 4% and HT1080 IDH1KD tx 17%.
Screening COc1ccc(-n2c(C)c(C)c3c(NCCN(C)C)ncnc32)cc1 returned IL1B secr inh 20, TDP1 cell CPT -15%, HT1080-NT tox -10%, DT40 TDP1 no CPT 0% and HT1080 IDH1KD tx -8%.
`COc1ccccc1CN(C)C(=O)CSc1nnc(C2CC2)n1C1CC1` gave IL1B secr inh 16, TDP1 cell CPT inconclusive, HT1080-NT tox 18%, DT40 TDP1 no CPT 16µM* and HT1080 IDH1KD tx 5%.
`Cc1ccc(CCNC(=O)c2oc(=O)c3ccccc3c2-c2ccc(C)cc2)cc1` gave TDP1 cell CPT inconclusive and DT40 TDP1 no CPT 23µM*.
CCOC(=O)N1CCc2c(sc(NCc3cccc(F)c3)c2C(=O)Nc2ccc(OC)cc2)C1 was read as TDP1 cell CPT inconclusive and DT40 TDP1 no CPT 16µM*.
O=C(c1ccco1)N1CCC2(CC1)CN(Cc1cc(C(F)(F)F)cc(C(F)(F)F)c1)C2 was read as TDP1 cell CPT -30% and DT40 TDP1 no CPT -25%.
For CCOc1ccc(N(CC)C(=O)Cn2cnc3sc(C)c(S(=O)(=O)N4CCN(c5ncccn5)CC4)c3c2=O)cc1 the results were TDP1 cell CPT 13µM* and DT40 TDP1 no CPT 9.2µM*.
COc1cc2nc(NC(=O)c3ccc(Cl)cc3)sc(=O)c2cc1OC was read as IL1B secr inh -1, TDP1 cell CPT -7%, HT1080-NT tox 13%, DT40 TDP1 no CPT inconclusive and HT1080 IDH1KD tx 17%.
Cc1cccc(N2CCN(C(=O)NC3CCCCC3)CC2)c1C was read as IL1B secr inh -56*, TDP1 cell CPT inconclusive, HT1080-NT tox -13%, DT40 TDP1 no CPT -19% and HT1080 IDH1KD tx -12%.
`Cc1cc2n(n1)CCCN2C(=O)Nc1ccccc1C(F)(F)F` gave TDP1 cell CPT -20% and DT40 TDP1 no CPT -18%.
CC(=O)Nc1c(O)n(C)c2ccccc12 was read as IL1B secr inh -6, TDP1 cell CPT -6%, HT1080-NT tox 8%, DT40 TDP1 no CPT -12% and HT1080 IDH1KD tx -3%.
`c1ccc2c(c1)nc(NCc1ccc3c(c1)OCO3)n2CCN1CCOCC1` gave IL1B secr inh 0, TDP1 cell CPT -14%, HT1080-NT tox -7%, DT40 TDP1 no CPT -7% and HT1080 IDH1KD tx 0%.
`O=C1c2cccc(Cl)c2C(=O)N1c1ccccn1` gave IL1B secr inh 1, TDP1 cell CPT -2%, HT1080-NT tox 0%, DT40 TDP1 no CPT -26% and HT1080 IDH1KD tx -6%.
For CCOC(=O)c1ccc(NC(=O)c2ccccc2[N+](=O)[O-])cc1 the results were IL1B secr inh 12, TDP1 cell CPT -7%, HT1080-NT tox -1%, DT40 TDP1 no CPT 18µM* and HT1080 IDH1KD tx -8%.
`Cc1ccc(C(=O)c2oc3ccc(Cl)cc3c2NC(=O)CN2CCN(C)CC2)cc1` gave IL1B secr inh -57*, TDP1 cell CPT inconclusive, HT1080-NT tox 13%, DT40 TDP1 no CPT 21µM* and HT1080 IDH1KD tx 5%.
`CC(=O)c1c(C)[nH]c(C2=NNC(=NC(C)(C)C)SC2)c1C` gave IL1B secr inh -21, TDP1 cell CPT 17%, HT1080-NT tox 1%, DT40 TDP1 no CPT -13% and HT1080 IDH1KD tx 2%.
Screening CC(C)Sc1cc(N2CCCC2)nc(-c2ccc(F)cc2)n1 returned IL1B secr inh 2, TDP1 cell CPT 6%, HT1080-NT tox -2%, DT40 TDP1 no CPT inconclusive and HT1080 IDH1KD tx -8%.
`CCN(c1cccc(C)c1)S(=O)(=O)c1ccc(-c2cc(C)no2)s1` gave IL1B secr inh 30, TDP1 cell CPT 2.9µM*, HT1080-NT tox inconclusive, DT40 TDP1 no CPT 2.6µM* and HT1080 IDH1KD tx inconclusive.
For COc1ccc(C(=O)/C(C#N)=N/Nc2ccccc2[N+](=O)[O-])cc1 the results were IL1B secr inh -22, TDP1 cell CPT 2.3µM*, HT1080-NT tox 2.6µM*, DT40 TDP1 no CPT 1.8µM* and HT1080 IDH1KD tx 2.3µM*.
`Cc1cccc(NS(=O)(=O)c2ccc(C)c(C(=O)NC3CCN(Cc4ccccc4)CC3)c2)c1` gave IL1B secr inh -21, TDP1 cell CPT inconclusive, HT1080-NT tox -10%, DT40 TDP1 no CPT inconclusive and HT1080 IDH1KD tx -11%.
Screening C=C1C(N)CC2CC1C2(C)C (stereo unspecified) returned TDP1 cell CPT 6% and DT40 TDP1 no CPT -4%.
`CCC(C)(C)NC(=O)C1CCN(S(=O)(=O)c2c(C)noc2/C=C/c2ccc(C)cc2)CC1` gave TDP1 cell CPT 23µM* and DT40 TDP1 no CPT inconclusive.

High-throughput results from PubChem.
